This note sets out measurements from PubChem BioAssay (NCI).

The structures appear in SMILES notation. The panel holds about 79,000 compounds, 15% with a hit somewhere; the sample as a whole holds those more often. Unmarked numbers belong to inactive results. Rule as the data show it: active = growth inhibition above about 70%; inactive = the rest.

The assay in a line: NCI Yeast Anticancer Drug Screen. Data for the mlh1 rad18 strain (AID 175). The settings on record: S. cerevisiae mlh1 rad18 strain growth inhibition; at 50.0 µM; hits give high values. The method, boiled down: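 Yeast w/ defined DNA-repair lesions; compound exposure; growth vs vehicle controls → % inhibition.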
`C=C(C)CC1CN2CCc3cc(OC)c(OC)cc3C2CC1=O` (configuration not stated): the growth inhibition is 26.6%. The figure for `Clc1ccc2oc(N3CCOCC3)nc2c1` is 4.1%. The figure for `O=c1nc(N2CCCCCCC2)ccn1C1OC(CO)C(O)C1O` (configuration not stated) is 8.5%; for `Cn1c(=O)c2[nH]c(CC3=CCCCC3)nc2n(C)c1=O` it is 21.6%. The same measure for `CC[N+](C)(CC)CCOc1nc2c(c(=O)n(C)c(=O)n2C)n1C`: -2.65%; for `CC(=O)CCC(=O)OCc1ccccc1`: 4.2%.

As for `O=C(NCCO)Nc1ccc2c(c1)OCCOCCOCCOCCO2`, the growth inhibition was 5.9%. The same measure for `S=C(N1CCN(c2ccc(Cl)c(Cl)c2)CC1)N1CCN(c2ccc(Cl)c(Cl)c2)CC1`: 20.2%; for `NCCSC(O)(C(F)(F)F)C(F)(F)F`: 23%; for `CC(C)=Cc1cc(C(=O)Nc2ccc(Cl)c(Cl)c2)nc(N)n1`: -32.1%.

As for `OC1c2ccccc2OC2(N3CCCC3)CCCCC12` (configuration not stated), the growth inhibition was 1.2%. The figure for `Cc1nc2c(-c3ccccc3)[nH]c(C)c2c(=O)o1` is -24.4%; for `COC1OC(C(COC(=O)c2ccccc2)OC(=O)c2ccccc2)C(OC(=O)c2ccccc2)C1OS(C)(=O)=O` (configuration not stated) it is 11.6%; for `COCc1ccc(C(=O)Nc2c(N)ncnc2N)cc1` it is -0.1%. The figure for `CC(C)(C)C(=O)CC(=O)C(C)(C)C.CC(C)(C)C(=O)CC(=O)C(C)(C)C.CC(C)(C)C(=O)CC(=O)C(C)(C)C.[Co]` is 0.15%; for `CNC(=O)Sc1ccc([N+](C)(C)C)cc1` it is 30.3%; for `CCCN1C(=O)c2cc(=O)n(Cc3ccccc3)c(O)c2C1C` (configuration not stated) it is 13.8%.
